Source: ChEMBL document CHEMBL1157539, “Thousands of chemical starting points for antimalarial lead identification” (Nature, 2010)

Legend:
Assay type in all cases: functional
Plasmodium falciparum [1] = assay: GSK_TCMDC: Inhibition of Plasmodium falciparum 3D7 in whole red blood cells, using parasite LDH activity as an index of growth. Test compounds present at 2uM
Plasmodium falciparum [2] = assay: GSK_TCMDC: Inhibition of Plasmodium falciparum Dd2 in whole red blood cells, using parasite LDH activity as an index of growth. Test compounds present at 2uM
HepG2 = assay: GSK_TCMDC: Percent inhibition of human HepG2 cell line. Test compounds present at 10uM.

| SMILES | Inhibition (Plasmodium falciparum [1]) | Inhibition (Plasmodium falciparum [2]) | Inhibition (HepG2) |
| --- | --- | --- | --- |
| COc1ccc(CNc2nccc3ccc(-c4ccc5nccn5c4)cc23)cc1.O=C(O)C(F)(F)F | 95% | 47% | 17% |
| CC(=O)Nc1ccc(CN2CCC(NC(=O)c3ccc(-c4cccc(F)c4)s3)CC2)cc1.O=C(O)C(F)(F)F | 96% | 13% | 6% |
| CCOC(=O)NC1=NC(C)(C)N(OCc2cccc3c2ccc2ccccc23)C(NC(=O)OCC)=N1 | 98% | 3% | 3% |
| O=C(Nc1ccc(OC2CCN(Cc3ccc(F)cc3)CC2)c(Cl)c1)c1ccccc1.O=C(O)C(F)(F)F | 90% | 89% | 16% |
| COc1ccc2nccc(N3CCC(CCNCc4ccc5c(n4)NC(=O)CO5)CC3)c2n1.Cl | 100% | 72% | 19% |
| Cc1cccc2nc(-c3ccc(-c4cccc(CNCCN(C)C)c4)cc3)[nH]c12.O=C(O)C(F)(F)F | 100% | 98% | 6% |
| Cc1cc(C)c2cc(CNCCCNc3nc4ccccc4[nH]3)[nH]c2c1 | 100% | 0% | 32% |
| O=C(/C=C/c1ccc(Cl)c(Cl)c1)NCCCCCN1CCC(CCNC(=O)/C=C/c2cc(C(F)(F)F)ccc2F)CC1 | 98% | 46% | 25% |
| O=C(O)C(F)(F)F.O=C1CCCN1CCCNCc1ccc(-c2cccc(-c3nc4cc(F)ccc4[nH]3)c2)cc1 | 100% | 8% | 12% |
| CCOC(=O)c1nc(-c2cccc(F)c2)[nH]c1N.Cl | 98% | 2% | 0% |
